High-throughput results (PubChem BioAssay)
L major viab – Leishmania major promastigote growth inhibition. 200,000 tested, 9% active. inhibition, % at 10 µM. Leishmania major promastigotes, resazurin fluorescence viability; in the data active means inhibition above about 50%;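 further: promastigotes grown with compound for 44 hours at 28 °C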
Insulin prom up – MIN6 insulin promoter up-regulation; MIN6 insulin promoter-GFP reporter, high-content imaging; active compounds read high; 190,000 tested, 0.3% active; AID 1625; z-score at 5 µM;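 active means z-score above 3 at 5 µM with at least 500 cells counted in the well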
INS promoter inh – TRM-6 insulin promoter activity inhibition. TRM-6 cells (human fetal islet line), insulin promoter-eGFP reporter, imaging; reporter expression induced with tamoxifen. inhibition, % at 2 µM. 130,000 tested, 0.9% active;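 active means inhibition above the mean plus 3 SD, with well images judged a real hit on visual review, cut at about 60% in these data, passing the limit was not always enough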
Cl transport mod – KCC2 (human) Cl- transport modulation; KCC2 cells, thallium flux FluoZin-2 fluorescence; B-score of Tl+ flux slope (higher = more flux/activation; lower = inhibition) at 10 µM; 190,000 tested, 2.2% active; AID 1456;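 active means thallium flux slope and its plate-corrected score both differing from the plate sample mean at a set confidence after two filtering rounds, in either direction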;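 further: slope of fluorescence scaled to starting intensity during 10 to 20 s after thallium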
WT yeast gro inh – growth inhibition of WT yeast, mitochondrial fusion screen; mitochondrial fusion phenotypic screen, WT strain; inhibition, % at 10 µM; 190,000 tested, 2.1% active; AID 1362; in the data active means inhibition above about 58%; tested in S. cerevisiae
ROMK mod – modulates human ROMK potassium channel activity | P48048 | Tet-inducible ROMK, thallium flux fluorescence; actives lie on both sides | B-score at 10 µM | 130,000 tested, 2% active;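 active means signal ratio slope over the read window, or its plate-corrected B-score, at least 3 SD from the plate mean, either direction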;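 further: B-score of the F/F0 ratio slope over 7 to 12 s after thallium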
* hit, by the source's call; x = not tested or not shown. The list is not random: actives were taken first. Their share in the collection is about 12%.

SMILES	L major viab	Insulin prom up	INS promoter inh	Cl transport mod	WT yeast gro inh	ROMK mod
CCn1c(SCC(=O)N/N=C/c2ccc(OC)c(OC)c2)nc2ccccc21	97*	-0.57	4	-1.5	-8	x
Cn1c(-c2ccc3c(c2)OCO3)cnc1NCc1cccc(O)c1	63*	-0.31	x	-0.69	-13	-0.012
COc1ccc(CC(C)N2CCN(c3ccccc3)CC2)cc1OC (stereo not given)	78*	-1.1	-23	0.82	-1	-0.28
O=C(O)COc1ccccc1/C=N/NC(=O)CSc1nnc(SCc2cccc3ccccc23)s1	x	x	x	-2.9	x	2.5
CCOC(=O)c1sc2nc3c(cc2c1N)COC(C)(C)C3	11	x	81*	0.14	-5	0.034
CC(CN1CCOCC1)OC(=O)C(C)(c1ccccc1)c1ccccc1 (stereo not given)	55*	-0.41	-69	0.15	-4	x
NCCCC[C@H](NC(=O)C1CCNCC1)c1nnc([C@@H](N)Cc2ccc(O)cc2)o1	-3	0.9	x	0.044	4	x
Clc1ccc(-c2nc(C3CCCCC3)no2)cc1	-11	-0.58	-75	-0.35	12	-0.26
Cc1cccc(-n2cc(-c3ccccc3)c3c(NN4CCOCC4)ncnc32)c1	63*	-0.89	38	-0.63	36	-0.98
CC(=O)N1CCC(=NNc2nc3ccccc3[nH]2)CC1	8	1.6	x	0.83	-2	-0.32
CCOc1ccc(Oc2c(C)oc3cc(O)ccc3c2=O)cc1	0	x	x	-0.59	-4	-0.25
CCCCCCCCCCCCCCCC(O)C(N)CO (stereo not given)	100*	x	-59	-0.073	27	x
Cc1cc(C)c2c(NC(=O)CCl)nn(C)c2n1	6	-0.29	39	-0.13	-9	0.27
Cc1ccc(C(=O)N2CCN3C(=O)c4ccccc4C23c2ccccc2)cc1 (stereo not given)	54*	0.16	x	-1.3	35	x
CCN(CC)S(=O)(=O)c1cc(NC(=O)COC(=O)c2sc3ccccc3c2Cl)ccc1C	50*	-0.01	15	-0.99	9	-0.0065
